# Screening data as filed in PubChem.
# DT40 TDP1 no CPT = qHTS for Inhibitors of human tyrosyl-DNA phosphodiesterase 1 (TDP1): qHTS in cells in absence of CPT; DT40 Tdp1-/- hTDP1 cells, no CPT, ATP luminescence, 48 h; Potency, µM (series often up to 46.2 µM), for the others: top-dose activity change, negative = growth inhibition, most hits filed as inhibitors; actives 15% (n = 420,000); AID 686978, 2013; note: potency is the fitted concentration of half-maximal effect; nearly all actives have a fitted effect of over 55% in size
#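 Cells were dispensed at 400 per well, compounds added by pin tool, plates incubated ≥48 hr at 37 °C, then CellTiter-Glo added for 30 min at room temperature before luminescence reading. Line: DT40 Tdp1-/- complemented with hTDP1; camptothecin omitted.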
# HT1080 IDH1KD tx = HT-1080 IDH1 knockdown cell toxicity (counter line). HT-1080 IDH1 knockdown viability, ATP luminescence, 48 h. AID 686971. Potency, µM (highest dose often 46.1 µM), inactives show at the highest dose activity, negative = toxicity, hits mostly cytotoxic. actives 2% (n = 360,000);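 note: potency is the fitted concentration of half-maximal effect; 0% = DMSO wells and -100% = cell-free medium wells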
#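 In this qHTS, HT-1080 cells depleted of IDH1 are exposed for 48 h at 37 °C to compound titrations. Toxicity is scored from CellTiter-Glo luminescence, with DMSO as full viability and medium alone as none.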
# HT1080-NT tox = kills 2HG-producing HT-1080-NT fibrosarcoma cells. Potency, µM (series often up to 46.1 µM), for inactives: at the highest dose activity, negative = less viability, most hits filed as cytotoxic. AID 686970. HT-1080-NT fibrosarcoma viability, CellTiter-Glo ATP luminescence, 48 h. actives 1.6% (n = 360,000);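 note: NT is the 2HG producing partner of a matched IDH1 knockdown line; potency is the fitted concentration of half-maximal effect; 0% = DMSO-treated cells and -100% = media-only wells without cells; nearly all actives have a fitted effect of over 55% in size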
#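 750 cells/well, RPMI + 5% FBS; 2 h settle, compound pin-transfer, 48 h at 37 degrees C. CellTiter-Glo 10 min RT, luminescence. Normalized to DMSO and media-only wells.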
# IL-1B inflam inh = inhibitors of inflammasome signaling (IL-1 beta secretion). THP-1 LPS/ATP IL-1B secretion, AlphaLISA, 16 h; active compounds read low. activity change, % at 57.5 µM. actives 4.7% (n = 360,000); in the data active = activity change below about -50%; inconclusive = mostly about -30% to -49%
#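 THP-1 cells pretreated 1 hr with compounds (up to 57.5 uM final), then stimulated with LPS (250 ng/mL final) plus ATP (1.25 mM final); secreted IL-1B measured by AlphaLISA after 16 hr, decreased signal indicating inhibition.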
# DT40 TDP1 CPT = DT40-hTDP1 cell growth loss with CPT | chicken DT40 Tdp1-/-;hTDP1 cells + 20 nM CPT, ATP luminescence, 48 h | Potency, µM (top dose mostly 46.2 µM), inactives show at the top dose activity change, negative = growth inhibition, hits mostly inhibitors | actives 12% (n = 420,000) | AID 686979; note: potency is the fitted concentration of half-maximal effect; nearly all actives have a fitted effect of over 55% in size
#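 Cell growth measured by CellTiter-Glo luminescence after a minimum 48 h, 37 C compound exposure with 20 nM CPT in Tdp1-knockout DT40 cells stably expressing hTDP1, seeded 400/well; qHTS titration format.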
# Starred values were filed as active, the others as inactive; ? = inconclusive; . = no result shown; [ ] = dose if it differs, or a comment. Rows were chosen to be rich in hits. Some 19% of all compounds tested hit in one or more screens of this group. Unless noted, calls come from the whole dose curve; as a rule, active = well fitted curve in the direction sought with a large enough effect; inconclusive = small, poorly fitted or top-dose-only effect, or another doubt; inactive = no such curve, though single readings can be large; an effect the other way counts as inactive or inconclusive. Unless noted, % is set by controls: 0 for no effect and ±100 for the full control effect.
SMILES,DT40 TDP1 no CPT,HT1080 IDH1KD tx,HT1080-NT tox,IL-1B inflam inh,DT40 TDP1 CPT
CCCNC(=S)N1CCC(C(=O)c2ccc(F)cc2)CC1,16µM*,-23%,0%,-9,15µM*
Cc1ccc(NS(=O)(=O)c2ccc(NC(=O)c3cccs3)cc2)cc1,?,-9%,2%,-5,?
Cc1ccc(-n2ncc(C(=O)NCc3ccccc3)c2C2CCN(C(=O)OC(C)(C)C)CC2)cc1,?,.,.,.,21µM*
O=C(NCc1cccnc1)c1cc(C2CCCN(C(=O)c3cccs3)C2)on1 (stereo not given),?,12%,22%,-3,?
CS(=O)(=O)Nc1ccccc1C(=O)Nc1cccc(Cl)c1,23µM*,2%[9.24 µM],?,23,?
CCCCCCn1c(=O)c(C(=O)N/N=C/c2cccc(F)c2)c(O)c2ccccc21,1µM*,9%,10%,-2,0.92µM*
COc1cccc(/C=N/NC(=O)CSCC(=O)Nc2ccccc2)c1O,3.2µM*,2µM*,4µM*,152,4.5µM*
COc1cc(NC(=O)c2ccco2)c(C(=O)OCC(=O)c2c[nH]c3ccccc23)cc1OC,8.2µM*,-20%,-28%,26,15µM*
CCn1c(C(=O)NCc2ccccc2C)cc2oc3ccccc3c21,?,.,.,.,2%
CCNC(=O)c1cnc2sc(N3CCCCCC3)nn2c1=O,-12%,.,.,.,-1%
Cc1nnsc1NC(=O)OCc1ccc(C(C)(C)C)cc1,8.2µM*,-29%,-23%,-4,15µM*
COCCNC(=O)NC1(C(F)(F)F)Oc2ccc(Cl)cc2O1 (stereo not given),13µM*,?,?,0,18µM*
NC(=O)C1CC(=O)N(c2ccc(OCC(=O)Nc3ccc(F)cc3)cc2)C1 (stereo not given),-29%,2%,8%,8,4%
COC(=O)C1CCN(C2CN(Cc3ccccc3)S(=O)(=O)C2)CC1 (stereo not given),-2%,19%,19%,10,-18%
Fc1ccc2cnc(CCO[C@H]3CCCCO3)cc2c1,-5%,-7%,-10%,-15,-20%
CC(=NNC(=S)N1CCCCCC1)c1cccc2cccnc12,0.021µM*,?,-8%,-101*,0.016µM*
CNS(=O)(=O)c1cc(-c2nnc(Nc3cc(C)ccc3C)c3ccccc23)ccc1C,21µM*,.,.,.,21µM*
Cc1ccc(S(=O)(=O)N2CCOCC2)cc1C(=O)N1CCC(Cc2ccccc2)CC1,15µM*,-3%,6%,-30,?
COc1ccc(C(CNC(=O)c2ccc(C)c(S(=O)(=O)N3CCCCC3)c2)N(C)C)cc1OC (stereo not given),-22%,1%,0%,9,-1%
COc1ccc(CN2CCc3c([nH]c4ccccc34)C2)c(OC)c1C,?,15µM*,?,-89*,?
CSc1nc2ccc(NC(=O)C3=NNC(=O)CC3)cc2s1,-33%,-29%,-2%,0,-1%
COc1ccc(S(=O)(=O)N2CCN(CC(=O)Nc3ccccc3Cl)CC2)cc1,-23%,-1%,-3%,0,?
CCCCNC(=O)N1CCCN(c2ccc(C#N)cn2)CC1,7%,8%,11%,0,6%
O=C(CCn1cnc(-c2ccccc2)c1-c1ccccc1)N/N=C/c1ccccc1O,4.6µM*,15µM*,13µM*,230,5.2µM*
CCCN(CC(=O)Nc1ccccc1C)C(=O)C1CC(=O)N(c2ccccc2C(C)CC)C1 (stereo not given),-6%,-7%,-7%,11,-2%
SMILES,DT40 TDP1 no CPT,HT1080 IDH1KD tx,HT1080-NT tox,IL-1B inflam inh,DT40 TDP1 CPT
Cc1cccc(C)c1NC(=O)NC1(C(=O)NCCCN2CCOCC2)CCCCC1,-6%,1%,2%,-13,1%
Cc1csc(=O)n1CC(=O)Nc1ccc(Cl)c(Cl)c1,4%,-2%,-4%,-24,-29%
Cc1onc(-c2ccccc2)c1C(=O)Nc1cc(C(F)(F)F)ccc1N1CCOCC1,2.9µM*,2.9µM*,?,67,3.7µM*
COc1ccc(C(=O)NC(=S)Nc2ccccc2[N+](=O)[O-])cc1OC,-2%,14%,2%,0,7%
CCOc1ccc(S(=O)(=O)Nc2cccc(Cl)c2)cc1,?,-4%[9.24 µM],?,-10,23µM*
CCOc1ccc(-c2nnc(-c3cccnc3)o2)cc1OCC,16µM*,2%,-13%,-7,?
CCOC(=O)CSc1cc(C)c(C#N)c2nc3ccccc3n12,23µM*,6%,0%,18,?
O=C(Nc1nccs1)c1c(O)c2c([nH]c1=O)CCCC2,-4%,11%,1%,34,1%
CC[C@H](C)[C@@H](CN[C@H](C)CNC)NCCC(c1ccccc1)c1ccccc1,3.7µM*,?,?,0,5.2µM*
Cc1ccc(C2=NC(C)(C)N=C2SCC(=O)Nc2ccc(Cl)cc2)cc1,?,?,?,-106*,21µM*
COc1ccc([N+](=O)[O-])cc1NC(=O)Nc1cccc(Cl)c1,9.2µM*,-5%,-20%,-19,12µM*
CCCc1nc2ccccc2c(=O)n1CCc1ccccc1,9.2µM*,-15%,-15%,-4,13µM*
CCOC(=O)Cc1csc(NC(=O)Nc2ccc(F)cc2)n1,18µM*,-10%,-20%,1,?
Cc1ccc(CS(=O)(=O)c2nc3c(c(N(C)C)n2)CCCC3)cc1,-6%,-21%,-11%,-79*,14%
Cc1cc(C)nc(NC(=O)c2ccc(COc3ccccc3Cl)cc2)c1,26µM*,?,-21%,-62*,18µM*
COC(=O)c1ccccc1NC(=O)NC1CCC(C)CC1 (stereo not given),18µM*,9%,10%,?,-4%
COC(=O)c1c(C)[nH]c(C(=O)COc2ccc3ccc(=O)oc3c2)c1C,9.2µM*,9%,3%[9.24 µM],0,?
O=C(CSc1nnc(COc2ccccc2Cl)o1)NC(=O)NCc1ccco1,?,3%,23%,21,?
COc1cccc(CNC(=O)C2CCC(CNS(=O)(=O)c3ccc(Br)s3)CC2)c1 (stereo not given),?,.,.,.,23µM*
COc1ccc(CNC(=O)O[C@H]2C[C@@H]3C(=O)N(c4ccccc4)C(=O)[C@@H]3[C@@H]3CN(S(=O)(=O)c4ccc(C)cc4)C[C@]23O)cc1OC,-26%,8%,13%,-17,-18%
Cc1cc(C)c2c(N)c(C(=O)c3ccc(Cl)cc3)sc2n1,?,-28%,-29%,-28,?
CCOc1ccc2c(c1)c(N=O)c(O)n2C,?,0%,-1%,-64*,4%
COc1ccc(-n2c(=S)[nH]c3cc(C(=O)N4CCN(c5ccccc5)CC4)ccc3c2=O)c(OC)c1,-29%,1%,9%,9,-16%
Cc1ccc(-c2noc(CCCC(=O)Nc3cccnc3)n2)cc1,21µM*,23µM*,-1%,45,?
